In the library only some 31% were active in any assay of this set; here they are far more common.
CYP2C9 inh: human CYP2C9 inhibition; P11712; CYP2C9 Supersomes, luciferin-H conversion, luminescence; inhibition, % at 5 µM; hit rate 20% among 96,000; AID 777;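 active = blocking of liver enzyme CYP2C9 beyond about 50% at 5 µM, limit read from the data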
CYP2C9 act: activators of human CYP2C9; AID 1024; activation factor at 5 µM; P11712; recombinant CYP2C9, luciferin-H conversion, luminescence; hits give high values; factor 1 = untreated enzyme, 0 = blocked; hit rate 1.4% among 96,000;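 active = activation factor of 2 or more for CYP2C9 at a 5 µM dose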;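 note: 0 = sulfaphenazole-blocked wells and 1 = vehicle-only wells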
CYP2C19 inh: human CYP2C19 inhibition; inhibition, % at 5 µM; AID 778; CYP2C19 Supersomes, luciferin-H EGE luminescence, 30 min; P33261; hit rate 21% among 96,000;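 active = CYP2C19 inhibition above a set limit at 5 µM in the primary screen, cut at about 50% in these data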;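 note: plate controls were negative control wells for no effect and 2.5 mM tranylcypromine positive control for full effect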
Target sequence (P33261 whole entry, looked up): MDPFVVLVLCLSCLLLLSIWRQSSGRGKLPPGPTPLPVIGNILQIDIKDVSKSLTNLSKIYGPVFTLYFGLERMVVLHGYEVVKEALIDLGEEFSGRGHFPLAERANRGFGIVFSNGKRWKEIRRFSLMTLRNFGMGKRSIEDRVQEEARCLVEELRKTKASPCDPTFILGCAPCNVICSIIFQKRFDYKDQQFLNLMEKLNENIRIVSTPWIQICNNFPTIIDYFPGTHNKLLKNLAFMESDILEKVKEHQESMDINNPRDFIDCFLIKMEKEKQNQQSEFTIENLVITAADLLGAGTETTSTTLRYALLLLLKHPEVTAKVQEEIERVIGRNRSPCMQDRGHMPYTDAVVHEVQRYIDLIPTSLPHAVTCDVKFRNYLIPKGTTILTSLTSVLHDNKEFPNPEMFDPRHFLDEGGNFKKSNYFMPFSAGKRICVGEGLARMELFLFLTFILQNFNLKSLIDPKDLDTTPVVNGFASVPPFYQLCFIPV
PLAP act: activators of human placental alkaline phosphatase | P05187 | activation fold at 20 µM | AID 696 | purified PLAP enzyme, luminescent substrate read-out; hits give high values | hit rate 1.2% among 96,000; in the data active = activation fold above about 2
CYP2C19 activ: cytochrome P450 2C19 (human) activation; 96,000 tested, under 10 active; recombinant CYP2C19, luciferin-H EGE luminescence; hits give high values; 0 = fully inhibited enzyme, 1 = untreated enzyme; activation factor at 5 µM; AID 1025;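 active = activation factor of at least 2 at 5 µM in the primary screen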;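 note: 0 = wells with 2.5 mM tranylcypromine and 1 = vehicle-only wells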
Active calls of the source: *.

SMILES | CYP2C9 inh | CYP2C9 act | CYP2C19 inh | PLAP act | CYP2C19 activ
Cc1cc(N2CCCCC2)nc(SCC(=O)c2ccccc2)n1 | 26.4 | 0.7 | 25.0 | 0.9 | 0.8
CN1CCN(S(=O)(=O)c2cccc(S(=O)(=O)c3cccc(S(=O)(=O)N4CCN(C)CC4)c3)c2)CC1 | 80.3* | 0.2 | 39.7 | 1.7 | 0.6
O=C(/C=C\Nc1cccc(F)c1)c1cccs1 | 19.9 | 0.8 | 55.3* | 0.8 | 0.4
CCS(=O)(=O)CCSc1nc2c(cc1C#N)CCCC2 | 9.8 | 0.9 | 23.4 | 0.8 | 0.8
COc1cc(COc2ccc3c(C)c(Cc4ccccc4)c(=O)oc3c2)cc(OC)c1OC | 57.4* | 0.4 | 36.1 | 1 | 0.6
O=C(C1CC1)N1CCc2cc(Br)cc(S(=O)(=O)NCC3COc4ccccc4O3)c21 (stereo unspecified) | 58.7* | 0.4 | 91.2* | 1.4 | 0.1
CCOc1ccc2nc(SCC(=O)NCc3ccc4c(c3)OCO4)[nH]c2c1 | 67.6* | 0.3 | 24.3 | 1.5 | 0.8
O=C(CCS(=O)(=O)c1cccc2nsnc12)NC1CCCCCC1 | -15.6 | 1.2 | 13.1 | 1 | 0.9
COC(=O)c1ccc(OC(=O)C2CC(=O)N(c3ccc(C)cc3C)C2)cc1 (stereo unspecified) | -4.6 | 1 | 4.1 | 0.9 | 1
O=C(C(Cc1ccc(Cl)cc1)NS(=O)(=O)c1ccccc1)N1CC[C@@]2(O)CCCC[C@H]2C1 (stereo partly specified) | 87.8* | 0.1 | 69.5* | 1.2 | 0.3
COc1ccc(N2CCN(C(=O)c3cn(C)c(=O)c4c3c3ccccc3n4C)CC2)cc1 | 8.7 | 0.9 | 3.3 | 1.3 | 1
CCN(CC)c1ccc(NC(=O)c2ccc(Br)o2)c(C)c1 | -140.3 | 2.4* | 29.1 | 0.8 | 0.7
CCOc1ccccc1N(CC(=O)NCc1ccc(OC)cc1)S(C)(=O)=O | 62.2* | 0.4 | 88.9* | 1.6 | 0.1
COc1ccccc1N1CCN(S(=O)(=O)c2cc(C)sc2C)CC1 | 34.6 | 0.7 | 42.0 | 0.9 | 0.6
Cn1c(SCc2nc(-c3cccs3)no2)nnc1C1CCCCC1 | 45.8 | 0.5 | 78.0* | 1 | 0.2
O=C(Nc1ccc2c(c1)OCO2)c1ccc(Br)s1 | 35.4 | 0.6 | 54.0* | 1 | 0.5
CCOC(=O)C1C(=O)OC(C)(C)C1C(C)C(=O)c1ccc(OC)cc1 (stereo unspecified) | 5.0 | 0.9 | 5.7 | 1.2 | 0.9
Cc1cc(=O)oc2cc3c(cc12)OCCN3 | 9.3 | 0.9 | 6.0 | 1.2 | 0.9
COc1ccccc1NC(=O)N1CCCC(c2nc3c(nnn3Cc3ccc(C)cc3)c(=O)[nH]2)C1 (stereo unspecified) | 26.9 | 0.7 | 66.9* | 1.1 | 0.3
CC(Sc1nnc2c(n1)C1(C)CCC2C1(C)C)C(=O)Nc1ccccc1 (stereo unspecified) | 44.3 | 0.6 | 12.3 | 1.2 | 0.9
Nc1nc2ccc(Oc3ccccc3)cc2s1 | 71.1* | 0.3 | 67.5* | 1.1 | 0.3
CCCCNc1cc(C)nc(N2CCOCC2)n1 | 4.7 | 1 | 25.2 | 1.2 | 0.7
CCOc1ccc(OCC)c(S(=O)(=O)NCc2ccc3c(c2)OCO3)c1 | 91.9* | 0.1 | 100.1* | 1.1 | 0
COc1cccc2c(=O)n(CC(=O)NC3CCCCC3)ccc12 | -117.7 | 2.2* | 27.7 | 0.9 | 0.7
CSCCC(NS(=O)(=O)c1ccc2c(c1)oc(=O)n2C)C(=O)NC1CCC(C)CC1 (stereo unspecified) | 15.2 | 0.8 | 5.8 | 1 | 0.9
SMILES | CYP2C9 inh | CYP2C9 act | CYP2C19 inh | PLAP act | CYP2C19 activ
CCN(CC)S(=O)(=O)c1ccc2c(c1)nc(SCC(N)=O)n2-c1ccc(OC)cc1 | 49.2 | 0.5 | 30.2 | 1.6 | 0.7
O=C(CSC1=NS(=O)(=O)c2ccccc21)Nc1ccccc1 | 31.7 | 0.7 | 52.6* | 1.2 | 0.5
COc1cc2cc(CN(Cc3cccnc3)C(=O)NCc3ccccc3)c(=O)[nH]c2cc1OC | 37.3 | 0.6 | 51.7* | 1.6 | 0.5
CC(=O)OCC(OC(C)=O)C(OC(C)=O)C(OC(C)=O)C(=O)Nc1ccccc1C (stereo unspecified) | 3.6 | 1 | -2.1 | 1 | 1
CCCCc1c(O)nc(SCCN(C)C)n(-c2ccccc2)c1=O | 7.2 | 0.9 | -1.0 | 1.1 | 1
CCCn1c(-c2cccs2)nc2nc3ccccc3nc21 | 46.8 | 0.5 | 13.5 | 0.9 | 0.9
O=C(CSc1nnnn1Cc1ccccc1)Nc1ccc2c(c1)OCCO2 | 83.4* | 0.2 | 82.3* | 1 | 0.2
COC(=O)C(Nc1ccccc1Cl)(c1cc(C)c(O)c(C)c1)C(F)(F)F (stereo unspecified) | 98.7* | 0 | 99.7* | 0.9 | 0

From PubChem
